Most compounds without a hit are left out; they make up all but 9.5% or so of the library.
Pf growth 48h – Primary qHTS for delayed death inhibitors of the malarial parasite plastid, 48 hour incubation; hit rate 5.9% among 310,000; P. falciparum luciferase growth in erythrocytes, 48 h; AID 504832, 2011; Potency, µM (series often up to 28.7 µM), without a hit: top-dose activity change, negative = inhibition, actives largely listed as inhibitors; active = well fitted inhibition curve with a large enough effect; inconclusive = small, poorly fitted or top-dose-only effect, or another doubt; inactive = no such curve, though single readings can be large or run the other way; note: % is set by controls: 0 for no effect and ±100 for the full control effect
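Cell-based growth assay: transgenic P. falciparum expressing firefly luciferase, cultured in red cells within RPMI 1640 containing 0.5% w/v Albumax, 24 mM bicarbonate and gentamycin. A drop in luciferase activity indicates inhibition.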
NS1 inh – qHTS Assay for Inhibitors of Influenza NS1 Protein Function; Potency, µM (series often up to 46.1 µM), for the others: at the top dose activity, positive = more growth; hit rate 0.4% among 270,000; AID 2326, 2010; note: actives are rising curves; nearly all actives have a fitted effect of over 50% in size
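Read-out: OD600 growth recovery of NS1-expressing budding yeast. Cells grown overnight at 30C in -URA glucose medium, washed, resuspended and diluted 1:100 in 2% galactose assay medium, pH 6.0. Same strain lacking NS1 served as positive control.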
SARS PLP yeast – qHTS of Yeast-based Assay for SARS-CoV PLP; Potency, µM (titrated, usually from 32.9 µM), without a hit: at the top dose activity, positive = growth rescue, actives largely listed as activators; S. cerevisiae expressing SARS-CoV PLpro, growth rescue; hit rate 0.19% among 330,000; note: 0% is about no effect; nearly all actives have a fitted effect of over 55% in size
RE007 growth inh – qHTS Assay for Inhibitors of the HIV-1 protein Vpr | hit rate 0.21% among 360,000 | Potency, µM (series often up to 92.2 µM), for inactives: top-dose activity change, negative = less growth, hits mostly inhibitors | S. pombe RE007 Vpr strain, BacTiter-Glo ATP luminescence, 24 h; active = well fitted falling curve with a large enough effect; inconclusive = small, poorly fitted or top-dose-only effect; inactive = no such curve, though single readings can be large or run the other way; note: % is set by controls: 0 for no effect and ±100 for the full control effect; nearly all actives have a fitted effect of over 50% in size
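Fission yeast strain RE007, carrying one chromosomally integrated HIV-1 vpr copy, was seeded at OD 0.01 in PMG+AL medium with 23 nL pinned compound. After 24 h at 30 °C and 99% humidity, viability was read by BacTiter-Glo luminescence.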
Pf growth 96h – Primary qHTS for delayed death inhibitors of the malarial parasite plastid, 96 hour incubation; P. falciparum luciferase reporter growth, 96 h; Potency, µM (titrated, usually from 28.7 µM), for inactives: top-dose activity change, negative = inhibition, usual class: inhibitors; hit rate 6.9% among 320,000; AID 504834, 2011; active = well fitted inhibition curve with a large enough effect; inconclusive = small, poorly fitted or top-dose-only effect, or another doubt; inactive = no such curve, though single readings can be large or run the other way; note: % is set by controls: 0 for no effect and ±100 for the full control effect
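Parasite growth measured via integrated firefly luciferase reporter in P. falciparum. Infected erythrocytes at 2% hematocrit, 0.05% parasitemia final were treated 96 hours at 37 C under 5% CO2, and luminescence was read.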
An asterisk follows results filed as active; ? = inconclusive; nt = not tested or not shown; [ ] = remark or other dose. Unless noted, calls come from the whole dose curve. Potency is the fitted concentration of half-maximal effect.

SMILES	Pf growth 48h	NS1 inh	SARS PLP yeast	RE007 growth inh	Pf growth 96h
COc1cc(/C=C2/NC(=O)N(c3cccc(Cl)c3)C2=O)ccc1O	7.4µM*	8%	1%	3%	?
CCN(CC)c1ccc(C2Nc3cccc4cccc(c34)N2)c(O)c1	3.7µM*	9%	-8%	14%	-21%
CCc1nc2c(OCc3ccccc3C)cccn2c1N(C)C(=O)C1CC1	nt	nt	nt	-14%	nt
O=C1c2cccc3c(Nc4ccccc4Cl)c([N+](=O)[O-])cc(c23)C(=O)N1CCO	?	-19%	-5%	15%	1µM*
CN(C)/C=C1\C(=O)N(c2ccc(Cl)cc2)CS1(=O)=O	39%	4%	8%	-3%	127%
Cc1nc(=S)c2ccccc2[nH]1	nt	0%	?	16%	40%
Cc1cc(S(=O)(=O)N2CCN(c3ccccc3F)CC2)ccc1-n1cnnn1	-14%	-2%	-2%	0%	12µM*
Cc1ccc(-c2c[n+](CC(=O)c3cccs3)c3n2CCC3)cc1	2.3µM*	9%	-1%	3%	4.1µM*
COCCN1CCN(C(=O)c2ccc3oc(CCc4ccccc4)nc3c2)CC1	27%	-4%	2%	3%	-17%
CCOC(=O)c1ccc(NC(=O)CCc2nc(-c3ccc(C)cc3)no2)cc1	?	-6%	0%	2%	3.7µM*
O=C(Cc1ccccc1F)Nc1cc(S(=O)(=O)N2CCCCC2)ccc1N1CCOCC1	nt	nt	nt	5%	nt
CN(C)CC(CN(C)C)c1ccccn1	nt	-3%	nt	nt	nt
COc1ccc(NC(=O)Cn2nnc(C(=O)NCc3ccc4c(c3)OCO4)c2N)cc1	35%	nt	2%	9%	-2%
OCCN1CCN(CCCN2c3ccccc3Sc3ccc(Cl)cc32)CC1	12µM*	-1%	-2%	?	6.6µM*
NC(=O)C1CCN(c2oc(/C=C/c3ccccc3)nc2S(=O)(=O)c2ccccc2)CC1	?	14%	5%	7%	?
Cc1ccc(-n2nc(C)c3c(-c4cccs4)c(C#N)c(N)nc32)cc1	?	?	5%	-5%	?
O=C(NCc1ccco1)c1cc([N+](=O)[O-])ccc1N1CCOCC1	9%	2%	0%	-1%	?
Cc1cc(C)cc(-n2c(N)c(C(=O)Nc3c(C)n(C)n(-c4ccccc4)c3=O)c3nc4ccccc4nc32)c1	12%	14%	-22%	-28%	2.9µM*
COc1ccc2nc(NC(=O)C3CCN(S(=O)(=O)c4cccs4)CC3)sc2c1	13µM*	19%	-3%	-8%	nt
C/C(=N\NC(=O)c1cccnc1)c1ccc(C)c([N+](=O)[O-])c1	4%	nt	1%	-18%	-28%
NNC(=O)c1cc(S(=O)(=O)N2CCOCC2)c[nH]1	-27%	nt	0%	-3%	-20%
COc1ccc(CNc2ncc(-c3ccc(Br)cc3)n2C)cc1OC	?	11%	3%	3%	13µM*
COc1cc(OC)c(NC(=O)CS(=O)(=O)Cc2nc(-c3ccc(C)cc3)oc2C)cc1Cl	nt	-40%	10%	-11%	8.3µM*
NC(=O)[C@H]1CC2(CC(c3cccc(NC(=O)COc4ccc(Cl)cc4)c3)=NO2)CN1C(=O)c1ccccc1C(=O)c1ccccc1 (stereo partly drawn)	12µM*	0%	2%	5%	12µM*
Cc1ccnc(NS(=O)(=O)c2ccc(NC(=O)C(C)(C)C)cc2)n1	1.9µM*	2%	1%	-4%	48%
SMILES	Pf growth 48h	NS1 inh	SARS PLP yeast	RE007 growth inh	Pf growth 96h
COc1ccc(NC(=O)Nc2c[nH]c(=O)[nH]c2=O)cc1	nt	-1%	12%	-2%	2.6µM*
Cc1ccc2cccc(OCC(=O)Nc3cccc(S(=O)(=O)N4CCCC4)c3)c2n1	9.3µM*	nt	-2%	?	?
CCOC(=O)[C@H]1[C@H]2COc3ccc(OC)cc3[C@@H]2N2C(=O)c3cc(C)ccc3NC(=O)[C@@]12C	?	nt	0%	11%	?
O=C(COc1cccc(C(F)(F)F)c1)Nc1ccccc1N1CCCCC1	10µM*	nt	-9%	-12%	?
Cc1cccc(-c2ncc(CN3CCCC(CO)(Cc4ccccc4C)C3)cn2)c1 (stereo not drawn)	?	1%	-2%	-2%	?
CC(C)NC(=O)COc1coc(CN2CCN(c3cccc(Cl)c3)CC2)cc1=O	2%	-5%	-4%	-3%	12µM*
Cc1ccc(NC(=O)CNC(=O)Cn2cnc3sc(C)c(C)c3c2=O)cc1F	21%	7%	-5%	2%	17%
CCCn1nnnc1-c1ccc(Cl)cc1	-2%	20%	22%	-4%	-2%
CC(=O)Nc1cccc(OCC(O)Cn2cnc3ccccc32)c1 (stereo not drawn)	-5%	-3%	-1%	1%	44%
O=C(CN(c1cccc(C(F)(F)F)c1)S(=O)(=O)c1ccc(Cl)c([N+](=O)[O-])c1)NCc1ccc(F)cc1	?	0%	4%	-18%	15µM*
O=C(COC(=O)CCc1c[nH]c2ccccc12)NC(c1ccccc1)c1ccccc1	-17%	-43%	10%	-7%	?
Cc1cc(-c2ccc(C(C)C)c(S(=O)(=O)N3CCOc4ccccc43)c2)on1	15µM*	19%	2%	-2%	19%
COC(=O)C1(C)NC(c2ccc(F)cc2)C2C(=O)N(c3ccc(C)cc3)C(=O)C21 (stereo not drawn)	-1%	21%	-7%	-9%	2.3µM*
COc1ccc(CNC(=S)Nc2ccc(OC)cc2)cc1	-6%	13%	11µM*	9%	325%
CCOc1ccc(N(CC(=O)NC2CCCCC2)C(=O)Cn2nnc(-c3ccc(C)o3)n2)cc1	-3%	21%	-4%	-11%	0%
N#Cc1ccc(/C=C/C(=O)c2ccco2)cc1	25%	-37%	-63%	18µM*	-16%
Cc1cc(C)nc(SCc2ccc(C(=O)NN=C3CCCC3)cc2)n1	0%	-6%	0%	-4%	?
CC(=O)N1CCOc2ccc(S(=O)(=O)N3CCC(C(=O)Nc4ccc(C)cc4)CC3)cc21	?	7%	-3%	9%	0%
Cc1ccc(S(=O)(=O)NCC2CCC(C(=O)N3CCN(C)CC3)CC2)cc1 (stereo not drawn)	12%	2%	?	12%	?
CCCOc1ccc(N2C(=O)CC(SCCc3nc4ccccc4[nH]3)C2=O)cc1 (stereo not drawn)	-1%	0%	-5%	-11%	-4%
O=C(COc1ccccc1)NC1CCCCCCC1	36%	-11%	?	33%	-7%
CC(C)=NOc1nc(NC(=O)NS(=O)(=O)c2ccccc2Cl)nc(N(C)C)n1	nt	nt	nt	3%	nt
CC(Oc1ccc(Br)cc1)C(=O)NCCCN1CCCC1=O (stereo not drawn)	nt	nt	2%	3%	nt
CS(=O)(=O)N1CCC(C(=O)Nc2cc(Cl)ccc2Cl)CC1	-82%	2%	0%	2%	-24%
Cc1ccc2cccc(CC(=O)NN)c2c1	nt	nt	nt	0%	nt
Cc1c(C(=O)Nc2ccc(Cl)cc2)c2ccccn2c1C(=O)c1ccccc1	?	-6%	13%	-1%	?
Cc1cc(C)cc(OCC(=O)Nc2ccc3c(c2)OCCO3)c1	25%	nt	-5%	-11%	-28%
CC(C)CC(COCc1cccc(C(F)(F)F)c1)N1CCN(C(=O)c2cccc(C(F)(F)F)c2)CCC1=O (stereo not drawn)	?	16%	-3%	0%	15µM*

From PubChem BioAssay
